Source: the supplement of paper PMC10849652
The full data set covers some 7,900 targets. This sample favours those with a hit. About 0.6% of all pairs of compound and target were hits. Values without a mark were called inactive.

Experiments:
Assay in all cases: log2 fold change, soluble protein after heating vs DMSO (PISA); higher = thermal stabilisation; K562 cells, 10 uM, 30 min; active = over 0.2 and 3.5 SD of the protein, either way, in both replicates (recomputed)
[1] = compound: COC1=CC=C(C=C1)CN2C=CC3=C2C=C(C=C3)C(=O)NO
Procedure, shortened: (§1)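 Values are thermal stability changes relative to control samples and are taken from duplicates. They are stated as log2 fold changes. Before quantification by TMTpro 16plex LC-MS/MS with equalised channel sums, K562 cells at 2×10^6 cells/mL were treated with 10 μM compound for 30 min, heated in aliquots for 3 min across 48°C-58°C, pooled, extracted in PBS with 0.5% NP-40 at 4°C, and centrifuged at 21,000xg for 90 min to give the soluble supernatant.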

filanesib = compound: CON(C)C(=O)N1N=C(c2cc(F)ccc2F)S[C@@]1(CCCN)c1ccccc1 [filanesib]
Procedure, shortened: as §1

zotarolimus = compound: CO[C@H]1C[C@@H]2CC[C@@H](C)[C@@](O)(O2)C(=O)C(=O)N2CCCC[C@H]2C(=O)O[C@H]([C@H](C)C[C@@H]2CC[C@H](n3cnnn3)[C@H](OC)C2)CC(=O)[C@H](C)/C=C(\C)[C@@H](O)[C@@H](OC)C(=O)[C@H](C)C[C@H](C)/C=C/C=C/C=C/1C [zotarolimus]
Procedure, shortened: as §1

idasanutlin = compound: COc1cc(C(=O)O)ccc1NC(=O)[C@@H]1N[C@@H](CC(C)(C)C)[C@](C#N)(c2ccc(Cl)cc2F)[C@H]1c1cccc(Cl)c1F [idasanutlin]
Procedure, shortened: as §1

alisertib = compound: COc1cc(Nc2ncc3c(n2)-c2ccc(Cl)cc2C(c2c(F)cccc2OC)=NC3)ccc1C(=O)O [alisertib]
Procedure, shortened: as §1

[2] = compound: COc1cc2nc(-c3cc(F)ccc3O)nc(N[C@@H]3CNC[C@H]3C(C)(C)O)c2cc1OC
Procedure, shortened: as §1

gefitinib = compound: COc1cc2ncnc(Nc3ccc(F)c(Cl)c3)c2cc1OCCCN1CCOCC1 [gefitinib]
Procedure, shortened: as §1

[3] = compound: COc1cccc2cc(-c3nc([C@H]4CC[C@H](C(=O)O)CC4)n4ncnc(N)c34)[nH]c12
Procedure, shortened: as §1

lapatinib = compound: CS(=O)(=O)CCNCc1ccc(-c2ccc3ncnc(Nc4ccc(OCc5cccc(F)c5)c(Cl)c4)c3c2)o1 [lapatinib]
Procedure, shortened: as §1

pictilisib = compound: CS(=O)(=O)N1CCN(Cc2cc3nc(-c4cccc5[nH]ncc45)nc(N4CCOCC4)c3s2)CC1 [pictilisib]
Procedure, shortened: as §1

[4] = compound: CS(=O)(=O)c1ccc(-c2cnc(N)c(C(=O)Nc3ccccc3)n2)cc1
Procedure, shortened: as §1

crizotinib = compound: C[C@@H](Oc1cc(-c2cnn(C3CCNCC3)c2)cnc1N)c1c(Cl)ccc(F)c1Cl [crizotinib]
Procedure, shortened: as §1

[5] = compound: C[C@@H]1COCCN1C2=NC(=NC(=C2)C3(CC3)S(=O)(=O)C)C4=C5C=CNC5=CC=C4
Procedure, shortened: as §1

[6] = compound: C[C@H](C1=CC=C(C=C1)C(=O)NC2=C3C=CNC3=NC=C2)N
Procedure, shortened: as §1

duvelisib = compound: C[C@H](Nc1ncnc2nc[nH]c12)c1cc2cccc(Cl)c2c(=O)n1-c1ccccc1 [duvelisib]
Procedure, shortened: as §1

gandotinib = compound: Cc1cc(Nc2cc(CN3CCOCC3)c3nc(C)c(Cc4ccc(Cl)cc4F)n3n2)n[nH]1 [gandotinib]
Procedure, shortened: as §1

tozasertib = compound: Cc1cc(Nc2cc(N3CCN(C)CC3)nc(Sc3ccc(NC(=O)C4CC4)cc3)n2)n[nH]1 [tozasertib]
Procedure, shortened: as §1

[7] = compound: Cc1cc(SCc2sc(-c3ccc(C(F)(F)F)cc3)nc2C)ccc1OCC(=O)O
Procedure, shortened: as §1

doramapimod = compound: Cc1ccc(-n2nc(C(C)(C)C)cc2NC(=O)Nc2ccc(OCCN3CCOCC3)c3ccccc23)cc1 [doramapimod]
Procedure, shortened: as §1

ispinesib = compound: Cc1ccc(C(=O)N(CCCN)[C@@H](c2nc3cc(Cl)ccc3c(=O)n2Cc2ccccc2)C(C)C)cc1 [ispinesib]
Procedure, shortened: as §1

Sequence of UniProt O94874 (O94874 whole entry, looked up): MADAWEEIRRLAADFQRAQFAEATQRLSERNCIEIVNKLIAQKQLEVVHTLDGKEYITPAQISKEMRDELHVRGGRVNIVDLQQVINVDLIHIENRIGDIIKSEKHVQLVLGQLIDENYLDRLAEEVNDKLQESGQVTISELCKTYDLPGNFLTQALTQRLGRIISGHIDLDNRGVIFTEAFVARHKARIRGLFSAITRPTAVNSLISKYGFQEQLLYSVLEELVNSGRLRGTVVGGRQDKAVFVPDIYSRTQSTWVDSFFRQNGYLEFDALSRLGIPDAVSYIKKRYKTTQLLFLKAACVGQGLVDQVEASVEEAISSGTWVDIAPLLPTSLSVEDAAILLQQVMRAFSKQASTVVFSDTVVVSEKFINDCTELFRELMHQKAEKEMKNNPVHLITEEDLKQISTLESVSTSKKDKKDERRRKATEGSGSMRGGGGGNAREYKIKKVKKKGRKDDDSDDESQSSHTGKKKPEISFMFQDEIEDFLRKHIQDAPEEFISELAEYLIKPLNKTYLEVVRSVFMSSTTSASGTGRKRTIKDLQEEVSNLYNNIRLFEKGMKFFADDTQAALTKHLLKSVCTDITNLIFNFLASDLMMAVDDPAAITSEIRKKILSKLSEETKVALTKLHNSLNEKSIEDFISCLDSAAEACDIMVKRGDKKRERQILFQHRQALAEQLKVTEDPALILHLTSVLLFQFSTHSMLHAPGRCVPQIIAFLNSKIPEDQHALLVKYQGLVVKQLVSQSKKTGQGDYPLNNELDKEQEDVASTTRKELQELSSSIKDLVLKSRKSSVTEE
Sequence of UniProt P02585 (P02585 whole entry, looked up): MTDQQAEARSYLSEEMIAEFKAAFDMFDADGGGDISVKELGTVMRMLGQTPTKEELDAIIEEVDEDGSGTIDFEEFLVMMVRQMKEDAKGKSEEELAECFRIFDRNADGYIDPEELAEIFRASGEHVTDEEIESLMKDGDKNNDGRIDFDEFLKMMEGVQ
Sequence of UniProt Q7L0Y3 (Q7L0Y3 whole entry, looked up): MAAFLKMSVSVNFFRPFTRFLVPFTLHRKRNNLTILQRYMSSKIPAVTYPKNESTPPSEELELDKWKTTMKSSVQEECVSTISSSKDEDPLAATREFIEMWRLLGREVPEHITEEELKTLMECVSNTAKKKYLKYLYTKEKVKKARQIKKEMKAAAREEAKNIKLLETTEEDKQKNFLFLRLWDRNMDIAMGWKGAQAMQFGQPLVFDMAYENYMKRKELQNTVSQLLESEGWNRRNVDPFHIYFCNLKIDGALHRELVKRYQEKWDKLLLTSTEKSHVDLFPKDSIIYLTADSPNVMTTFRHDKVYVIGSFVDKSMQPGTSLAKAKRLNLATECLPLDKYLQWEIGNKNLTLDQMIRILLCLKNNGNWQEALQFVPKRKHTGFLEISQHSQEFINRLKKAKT
Sequence of UniProt Q15642 (Q15642 whole entry, looked up): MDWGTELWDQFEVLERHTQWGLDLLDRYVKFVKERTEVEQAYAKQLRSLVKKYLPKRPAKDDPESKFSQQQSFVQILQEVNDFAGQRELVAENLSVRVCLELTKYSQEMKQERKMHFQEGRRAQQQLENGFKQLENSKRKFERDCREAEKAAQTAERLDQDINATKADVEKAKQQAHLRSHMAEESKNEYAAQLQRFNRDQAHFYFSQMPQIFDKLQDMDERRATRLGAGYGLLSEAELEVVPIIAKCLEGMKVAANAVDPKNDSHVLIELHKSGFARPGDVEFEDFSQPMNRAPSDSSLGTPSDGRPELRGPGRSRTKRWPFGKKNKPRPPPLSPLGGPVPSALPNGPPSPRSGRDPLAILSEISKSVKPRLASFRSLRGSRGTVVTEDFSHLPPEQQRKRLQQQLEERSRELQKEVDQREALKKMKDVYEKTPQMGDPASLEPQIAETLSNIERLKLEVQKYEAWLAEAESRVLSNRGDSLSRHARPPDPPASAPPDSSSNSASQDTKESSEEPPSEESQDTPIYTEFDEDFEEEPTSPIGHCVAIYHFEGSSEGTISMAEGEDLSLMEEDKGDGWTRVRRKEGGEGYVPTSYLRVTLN
Sequence of UniProt P26368 (P26368 whole entry, looked up): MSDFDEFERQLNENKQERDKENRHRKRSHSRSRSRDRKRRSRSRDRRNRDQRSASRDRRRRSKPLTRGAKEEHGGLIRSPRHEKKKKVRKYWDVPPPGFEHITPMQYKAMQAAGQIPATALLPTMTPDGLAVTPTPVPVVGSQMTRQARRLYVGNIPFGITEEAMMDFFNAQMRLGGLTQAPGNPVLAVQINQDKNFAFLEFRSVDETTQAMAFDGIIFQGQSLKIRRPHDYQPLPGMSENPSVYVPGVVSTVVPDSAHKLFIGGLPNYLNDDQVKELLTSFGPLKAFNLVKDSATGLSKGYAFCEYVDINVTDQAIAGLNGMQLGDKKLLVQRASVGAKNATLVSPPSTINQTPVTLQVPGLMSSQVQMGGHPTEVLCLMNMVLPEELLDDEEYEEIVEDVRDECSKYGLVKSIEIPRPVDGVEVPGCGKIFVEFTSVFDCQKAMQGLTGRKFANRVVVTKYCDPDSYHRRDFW
Sequence of UniProt A6NHL2 (A6NHL2 whole entry, looked up): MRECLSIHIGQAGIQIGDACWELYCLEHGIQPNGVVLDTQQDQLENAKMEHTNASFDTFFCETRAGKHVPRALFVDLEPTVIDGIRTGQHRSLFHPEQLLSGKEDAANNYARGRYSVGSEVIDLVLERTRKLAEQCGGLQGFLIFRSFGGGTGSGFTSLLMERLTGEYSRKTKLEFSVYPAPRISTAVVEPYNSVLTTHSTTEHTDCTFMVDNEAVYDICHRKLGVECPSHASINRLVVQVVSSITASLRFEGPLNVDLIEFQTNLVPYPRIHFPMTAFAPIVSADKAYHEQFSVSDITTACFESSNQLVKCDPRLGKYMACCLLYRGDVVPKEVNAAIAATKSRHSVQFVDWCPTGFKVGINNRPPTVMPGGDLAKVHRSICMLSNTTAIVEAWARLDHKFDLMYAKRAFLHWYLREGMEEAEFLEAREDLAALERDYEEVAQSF
Sequence of UniProt Q9NP79 (Q9NP79 whole entry, looked up): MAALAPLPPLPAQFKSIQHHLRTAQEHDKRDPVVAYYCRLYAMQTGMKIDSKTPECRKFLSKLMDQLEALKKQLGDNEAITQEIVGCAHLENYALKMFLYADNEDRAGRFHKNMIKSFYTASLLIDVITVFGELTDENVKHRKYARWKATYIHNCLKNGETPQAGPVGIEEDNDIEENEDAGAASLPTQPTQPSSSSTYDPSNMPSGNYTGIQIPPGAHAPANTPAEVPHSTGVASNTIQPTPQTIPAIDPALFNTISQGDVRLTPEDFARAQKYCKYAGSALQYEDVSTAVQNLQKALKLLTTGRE
Sequence of UniProt Q15388 (Q15388 whole entry, looked up): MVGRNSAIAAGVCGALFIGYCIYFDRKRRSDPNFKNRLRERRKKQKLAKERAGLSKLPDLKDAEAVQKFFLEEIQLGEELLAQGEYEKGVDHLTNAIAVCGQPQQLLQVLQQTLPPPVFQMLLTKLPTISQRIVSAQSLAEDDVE

Row | Target | log2 fold change [1] | log2 fold change (filanesib) | log2 fold change (zotarolimus) | log2 fold change (idasanutlin) | log2 fold change (alisertib) | log2 fold change [2] | log2 fold change (gefitinib) | log2 fold change [3] | log2 fold change (lapatinib) | log2 fold change (pictilisib) | log2 fold change [4] | log2 fold change (crizotinib) | log2 fold change [5] | log2 fold change [6] | log2 fold change (duvelisib) | log2 fold change (gandotinib) | log2 fold change (tozasertib) | log2 fold change [7] | log2 fold change (doramapimod) | log2 fold change (ispinesib)
1 | TRIP10 (UniProt Q15642) | 0.054 | 0.01 | -0.007 | -0.061 | -0.026 | 0.083 | -0.014 | -0.04 | 0.021 | 0.033 | 0.08 | -0.009 | -0.085 | -0.026 | 0.005 | 0.044 | -0.003 | 0.038 | -0.036 | -0.021
2 | UFL1 (UniProt O94874) | 0.029 | -0.022 | 0.025 | -0.108 | -0.074 | 0.212 | 0.003 | -0.071 | -0.017 | 0.016 | 0.05 | -0.053 | -0.043 | 0.067 | 0.005 | -0.069 | -0.016 | 0.106 | -0.02 | -0.025
3 | TRMT10C (UniProt Q7L0Y3) | -0.045 | -0.031 | 0.016 | -0.107 | -0.033 | 0.018 | 0.039 | 0.005 | -0.033 | 0.007 | 0.045 | 0.03 | 0.109 | -0.013 | 0.024 | -0.072 | 0 | 0.069 | -0.008 | 0.017
4 | TOMM20 (UniProt Q15388) | -0.011 | -0.213 | 0.005 | -0.022 | -0.029 | -0.25 | 0.005 | -0.001 | 0.045 | 0.007 | -0.068 | -0.019 | 0.058 | -0.06 | 0.016 | 0.116 | -0.042 | -0.062 | -0.025 | -0.358 (active)
5 | VTA1 (UniProt Q9NP79) | -0.01 | -0.033 | 0.044 | -0.094 | -0.014 | 0.056 | -0.003 | -0.008 | -0.014 | 0.006 | 0.032 | -0.049 | 0.056 | -0.019 | 0.019 | -0.127 | 0.004 | 0.057 | -0.021 | -0.014
6 | TNNC2 (UniProt P02585) | -0.037 | 0.038 | -0.006 | 0.007 | -0.172 | 0.014 | 0.008 | 0.045 | -0.027 | 0.025 | -0.004 | 0.06 | 0.04 | -0.005 | 0.072 | 0.078 | -1.1 (active) | -0.059 | -0.014 | 0.022
7 | U2AF2 (UniProt P26368) | 0.038 | 0.071 | 0.018 | 0.042 | -0.089 | 0.014 | 0.028 | 0.074 | -0.013 | 0.013 | 0.036 | -0.101 | 0.057 | -0.101 | -0.029 | 0.036 | 0.008 | 0.063 | -0.006 | 0.014
8 | TUBAL3 (UniProt A6NHL2) | -0.037 | -0.058 | -0.064 | -0.218 | 0.048 | 0 | -0.059 | 0.015 | 0.075 | 0.052 | -0.097 | -0.128 | 0.161 | 0.02 | 0.009 | -0.165 | 0 | -0.02 | 0.113 | -0.108
